# The campaign covered roughly 420,000 compounds. About 64,000 (15%) were called active. Inconclusive results (about 27%) are left out. A selection follows. Values without a mark were called inactive. Calls come from the whole dose curve; as a rule, active = well fitted inhibition curve with a large enough effect; inconclusive = small, poorly fitted or top-dose-only effect; inactive = flat fitted curve, though single readings scatter.
# Assay: qHTS for Inhibitors of human tyrosyl-DNA phosphodiesterase 1 (TDP1): qHTS in cells in absence of CPT; note: nearly all actives have a fitted effect of over 55% in size
# Conditions: DT40 Tdp1-/- hTDP1 cells, no CPT, ATP luminescence, 48 h; activity change, negative = growth inhibition: at 46.2 µM (top of the series)
# Summary of the method: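 Growth kinetics read by CellTiter-Glo luminescence after ≥48 hr at 37 °C. Cells: DT40 Tdp1-/- stably carrying human TDP1, 400 per well, compound exposure in the absence of CPT (DMSO vehicle).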
# % is set by controls: 0 for no effect and ±100 for the full control effect; potency is the fitted concentration of half-maximal effect.
SMILES,"activity change, negative = growth inhibition [%]",Potency
CN(C(=O)CSc1nnc(-c2ccc(C(C)(C)C)cc2)n1C)C1CCS(=O)(=O)C1 (stereo not given),-18.3,
Cc1ccn2c(=O)nc(SCC(=O)NCc3ccc(F)cc3)nc2c1,-3.12,
CCn1nnnc1SCC(=O)Nc1ccc(N(C)C)cc1,-2.75,
CNC(=S)Nc1ccc([N+](=O)[O-])cc1,-24.8,
CCN(CC)CCN(C(=O)c1cc(Cl)sc1Cl)c1nc2cc3c(cc2s1)OCO3,-28.6,
CCN(CC)c1ccc(NC(=O)CN2C(=O)c3cccnc3Oc3ccc(Cl)cc32)c(C)c1,,13 µM (active)
Clc1ccc(C2CC(c3cccs3)n3ncnc3N2)cc1Cl (stereo not given),-22,
CC(C)CN(CC(C)C)CC(O)CN(c1ccccc1)S(=O)(=O)c1ccccc1[N+](=O)[O-] (stereo not given),,23.1 µM (active)
CC(=O)c1ccccc1NC(=O)C1CC(=O)N(c2ccc3c(c2)OCCO3)C1 (stereo not given),-13.3,
O=C(NC1CC(=O)N(c2ccc(Cl)cc2)C1)C1CCCC1 (stereo not given),-17.6,
COC(=O)c1nc(NC(=O)c2ccc(Cl)cc2)n[nH]1,-16,
O=C(Nc1cccc(Cl)c1)Nc1ccccc1NS(=O)(=O)c1cccs1,-27.6,
CCc1nccn1CCC(=O)N1CCCC(N2CCN(c3ccccc3F)CC2)C1 (stereo not given),-2.17,
O=C(Nc1cccc(F)c1)N1CC2(CCN(C(=O)c3csnn3)CC2)C1,-12.5,
CCCCc1ccc(S(N)(=O)=O)cc1,4.03,
O=S(=O)(c1ccc2nc(N3CCN(c4cccc(Cl)c4)CC3)ccc2c1)N1CCCCC1,-1.01,
COc1ccc(CCNC(=O)NS(=O)(=O)c2ccc(C)cc2)cc1OC,-5.03,
COc1ccc(NC(=O)CN2C(=O)C(c3ccccc3)=NC23CCCCCC3)cc1OC,,18.4 µM (active)
COc1ccccc1N1CCN(C(=O)c2c(-c3c(Cl)cccc3Cl)noc2C)CC1,,20.6 µM (active)
Cc1ccc(S(=O)(=O)N(C)c2ccc(OCC(=O)OCC(=O)N(CC#N)c3ccccc3)cc2)cc1,-5.05,
O=C(O)C1C2C=CC(O2)C1C(=O)Nc1ccccn1 (stereo not given),-28.6,
CC1(C(=O)NS(=O)(=O)c2cccc(OC(F)F)c2)CCN1C(=O)COc1ccc(Cl)cc1 (stereo not given),4.48,
CCCOn1c(-n2nc(C)cc2C)nc2ccccc2c1=O,-8.69,
COc1ccc(NC(=O)C(CC(C)C)NC(=O)C2CCC(C)CC2)cc1 (stereo not given),-27.2,
CCOc1ccc(Br)cc1S(=O)(=O)N1CCC(C(=O)O)CC1,-17.2,
O=C(CCc1ccc(O)cc1)NN=Cc1cc(Br)ccc1O,,5.8 µM (active)
COC(=O)C1=C(C)NC(=O)CC1c1ccccc1OC (stereo not given),-10.2,

SMILES,"activity change, negative = growth inhibition [%]",Potency
CC1COc2ccccc2N1C(=O)c1ccc(F)cc1 (stereo not given),4.13,
CC1(C)CC(=O)C2=C(C1)Nc1cc(C(=O)c3ccccc3)ccc1NC2c1ccccn1 (stereo not given),-1.7,
CCOC(=O)CNC(=O)CSc1nnnn1-c1cc(C)ccc1C,-6.94,
C/C(=N/NC(=O)C1COc2ccccc2O1)c1ccco1 (stereo not given),-14.3,
CC1CCN(C(=O)/C(=C\c2ccccc2F)NC(=O)c2ccccc2)CC1,-22.6,
O=C(CCCC(=O)N1CCN(c2cccc(Cl)c2)CC1)c1ccccc1,,18.4 µM (active)
O=C(CN1C(=O)CSC1=O)N1CCCC(Nc2ccc(F)cc2)C1 (stereo not given),-4.21,
CC(C)CCNC(=O)C1CCC(CNc2c(N3CCC(C)CC3)c(=O)c2=O)CC1 (stereo not given),4.09,
CCN(Cc1ccncc1)C(=O)CCc1ccccc1,-10.6,
COC(=O)N1CN(C(=O)OC)CN(C(=O)OC)C1,-2.09,
COc1ccc(-n2c(-c3ccc(Cl)cc3)n[nH]c2=S)c(OC)c1,-3.08,
C[C@H]1CN([C@@H](C)CO)C(=O)CCCn2cc(nn2)CO[C@@H]1CN(C)S(=O)(=O)c1cccs1,-1.39,
COc1ccc2c(c1)cc1n2CCN=C1NN,-25.9,
COc1cccc(NC(=O)Cn2c3ccc(F)cc3c3nc4n(c(=O)c32)CCS4)c1,26.7,
C=C(Cl)COC(=O)C1C2C=CC(C2)C1C(=O)O (stereo not given),0.932,
Cc1cccc(S(=O)(=O)c2cn(Cc3ccccc3)c3cc(N4CCOCC4)c(F)cc3c2=O)c1,,20.6 µM (active)
C1=C(N2CCOCC2)/C(=C/c2nc3ccccc3[nH]2)CC1,,23.1 µM (active)
CCC1(C)Cc2c(sc3nc(SC)[nH]c(=O)c23)CO1 (stereo not given),-2.82,
CC(C)C(=O)Nc1cccc(NC(=O)c2ccc([N+](=O)[O-])cc2Cl)c1,-16.9,
CCCCn1c(N)c(N(CC(C)C)C(=O)CN(C)S(=O)(=O)c2ccc(F)cc2)c(=O)[nH]c1=O,11.9,
Cc1nccn1-c1ccc(NC(=O)[C@H]2O[C@@H](n3ccc(=O)[nH]c3=O)[C@H](O)[C@@H]2O)cc1,-4.65,
COc1cccc(NC(=O)c2cc(S(=O)(=O)N3CCc4ccccc43)cn2C)c1,-1.2,
Cc1nc2ccccc2c(=O)n1-c1ccc(NS(=O)(=O)c2ccc(F)cc2F)cc1,-14.2,
Cc1cc2nc(-c3ccc(NC(=O)c4cc5ccccc5o4)cc3)oc2cc1C,-3.82,
CCc1ccccc1NC(=O)c1ccc2c(c1)CCN2S(C)(=O)=O,-7.89,
CCCCN(CC)CCNC(=O)c1[nH]c(C)c(C(C)=O)c1C,1.12,
Cc1ccc(Cl)cc1N1CCN(C(=O)c2cnc3c(-c4ccc(F)cc4)c(C)nn3c2C)CC1,-17.5,

SMILES,"activity change, negative = growth inhibition [%]",Potency
CNc1cncc(-c2cccc(C(=O)N3CCOCC3)c2)n1,0.0506,
Cc1ccc(S(=O)(=O)/N=C(\N)c2ccc(F)cc2)cc1,7.02,
COCCNc1ncnc2c1ncn2[C@H]1CN(Cc2ccc(OC)cc2)C[C@@H](CO)O1,-11.2,
COC(=O)C1=C[C@@H](C(=O)OC)[C@@H]2C3=C(C(=O)[C@]2(C)NC(=O)c2ccccc2)[C@H](C)n2c(=O)n(C)c(=O)n2[C@@H]3C1,9.24,
CN(C)c1ccc(C=Nc2ccc(/C=C/c3ccnc4ccccc34)cc2)cc1,,17.8 µM (active)
CC(C)CN1CCNC(=O)C1CC(=O)N(C)CC1CCOCC1 (stereo not given),-16.4,
COc1ccc(C(=O)Nc2cccc(NC(=O)c3ccc(OC)cc3OC)n2)c(OC)c1,,2.59 µM (active)
Cn1c(SCc2nc3ccccc3s2)nnc1-c1ccc2c(c1)OCO2,-5.86,
Cn1cnnc1SCC(=O)Nc1ccc(N2CCOCC2)cc1,7.4,
CC(=O)c1ccc(NC(=O)C(C)NCc2ccc(Cl)cc2)cc1 (stereo not given),-2.9,
Fc1ccc(N2CCN(Cc3cnc(Oc4ccc(Br)cc4)s3)CC2)cc1,-18.2,
COc1cccc(Cn2c(SCc3ccc(C(=O)N4CCC(C)CC4)cc3)nc3ccncc32)c1,,20.6 µM (active)
COc1cc(OC)cc(C(=O)Nc2cc3nn(-c4ccccc4)nc3cc2Cl)c1,,16.4 µM (active)
S=c1c2[nH]cnc2ncn1CCSc1ncnc2nc[nH]c12,-24.7,
CCSC1=NCCN1C(=O)c1ccc(S(=O)(=O)N(CC)CC)cc1,1.3,
CC(C)COC(=O)c1ccc(NC(=O)C2C3C=CC(C3)C2C(=O)O)cc1 (stereo not given),-23,
CCn1ccnc1CN(C)C(=O)c1ccc2nc(Cc3ccc(OC)cc3)oc2c1,-4.12,
Cc1cccc(Nc2ccccc2C(=O)NCc2ccco2)c1C,,20.6 µM (active)
O=C(COC(=O)COc1cccc(F)c1)NCC1CCCCC1,0.989,
CCOC(=O)C1CCN(C(=O)CSc2cc(=O)n(C)c3ccccc23)CC1,-17.7,
COc1ccccc1Cn1c(=S)[nH]c2cc(C(=O)N3CCN(C)CC3)ccc2c1=O,-26.3,
CCC(=O)Nc1nnc(S(=O)(=O)N(CC(C)C)c2ccccc2)s1,-4.1,
C[C@@H]1O[C@@H](OC[C@H]2O[C@@H](Oc3c(-c4ccc(O)cc4)oc4cc(O)cc(O)c4c3=O)[C@H](O)[C@@H](O)[C@@H]2O)[C@H](O)[C@H](O)[C@H]1O,-1.73,
Cc1nonc1NC(=O)c1ccccc1Br,-11.8,
O=S(=O)(NC(=S)Nc1ccccc1)c1ccc(F)cc1,-14.4,
Cc1ccc(S(=O)(=O)C2C(=O)NC3(C)CC2c2ccccc2O3)cc1 (stereo not given),-3.39,
CCOc1ccc(C2c3[nH]c4ccccc4c3CCN2Cc2cccn2-c2ncccn2)cc1 (stereo not given),,13 µM (active)

SMILES,"activity change, negative = growth inhibition [%]",Potency
O=C(Cc1ccc(NC(=O)C2CCCN(C(=O)C3CCCCC3)C2)cc1)Nc1cccc(C(=O)N2CCCCC2)c1 (stereo not given),-20.7,
COc1ccc2nc(C)cc(Nc3cccc(C(=O)O)c3)c2c1,12.1,
COCc1cc(C)n(CC(=O)NCC2CCCO2)c(=O)c1C#N (stereo not given),8.62,
O=C(Oc1ccc(F)cc1)N1CCOCC1,-8.36,
COc1ccc(C2CC(c3ccccc3)=NN2C(=O)CSc2nccc(=O)[nH]2)cc1 (stereo not given),-5.98,
O=C(CCn1c(SCC(=O)c2ccccc2)nc2ccccc2c1=O)NCc1ccc(F)cc1,-5.7,
Cc1cc(C)n2c(Nc3c(C)cccc3C)c(CCc3ccccc3)nc2n1,,16.4 µM (active)
O=C(c1cc2ccccc2o1)N1CCN(Cc2ccccc2)CC1,5.01,
O=C(O)c1cc2ccccc2c(=O)s1,-6.59,
CSc1ccc(Cl)c(C(=O)OCC(=O)N2CC(C)OC(C)C2)c1 (stereo not given),7.32,
O=C(Oc1ccc(Br)cc1)c1cccnc1,-13.7,
COc1cccc(-n2c(Cc3cc(=O)[nH]c(=O)[nH]3)nnc2SCC(=O)Nc2ccccc2)c1,0.566,
NS(=O)(=O)c1ccc(CCNC(=O)COC(=O)COc2cccc(C(F)(F)F)c2)cc1,5.08,
COCCn1c(=O)c(CCc2ccccc2)nc2cncnc21,22.6,
O=C(CSc1nc2ccccc2o1)N1CCN(c2ccccc2)CC1,-26.2,
O=C(C1CC(=O)N(c2ccc(Br)cc2)C1)N1CCCC1 (stereo not given),-3.38,
O=C(CCCl)Nc1ccc(S(=O)(=O)NCc2ccco2)cc1,-4.87,
CCCn1c2ccccc2c2cnn(CC(=O)NCC3CCN(Cc4ccc(C)cc4)CC3)c(=O)c21,,10.3 µM (active)
CN1CCC2(CC1)NC(=O)NC2=O,-11.8,
CCc1nc2ccc(C(=O)N3CCN(c4cc(Cl)ccc4C)CC3)cc2nc1CC,,18.4 µM (active)
Cc1ccc(O)c(/C=N/NC(=O)COc2ccc3c(C)cc(=O)oc3c2)c1,,16.4 µM (active)
CC(=O)Nc1ccc(N2C(=O)CC(Sc3nccc(C)n3)C2=O)cc1 (stereo not given),-28.4,
O=C(O)c1ccc(Nc2nc(-c3ccccc3)c3cc(Br)ccc3n2)cc1,-23.2,
NC(=O)c1sc2nc3c(c(-c4ccccc4)c2c1N)CCC3,,13 µM (active)

# Reference: PubChem BioAssay AID686978 (National Center for Advancing Translational Sciences (NCATS), 2013)
